AMA1 RON2 block: disrupts binding of P. falciparum AMA1 to RON2; 360,000 compounds, 0.2% hits; AID 720542; AlphaScreen AMA1-biotinylated RON2 peptide binding; Potency, µM (top dose mostly 58.2 µM), for the others: at the top dose activity change, negative = inhibition, hits mostly inhibitors;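 further: 0% = vehicle wells and -100% = peptide control; nearly all actives have a fitted effect of over 45% in size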
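AMA1 (3D7) with his tag at 25 nM final met compounds first, then biotinylated RON2 peptide at 25 nM; detection used donor plus acceptor beads, 10 µg/mL apiece, read by AlphaScreen after 30 min at room temperature.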
HCV inhibitor: inhibitors of hepatitis C virus infection | 340,000 compounds, 3.4% hits | Potency, µM (doses to about 41.8 µM), without a hit: top-dose activity change, negative = inhibition, actives largely listed as inhibitors | Huh7.5.1 HCVcc-Cre infection, luciferase reporter, 44 h
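1,000 cells/well; 4 h culture; + compound; + HCVcc-Cre (~0.5 moi); 44 h; luciferase substrate, RT 15 min; read 15 sec.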
Pf growth 96h: inhibits malaria parasite growth, 96 h; P. falciparum luciferase reporter growth, 96 h; Potency, µM (series often up to 28.7 µM), for inactives: top-dose activity change, negative = inhibition, actives largely listed as inhibitors; 320,000 compounds, 6.9% hits; AID 504834
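96 h incubation, 37 C, 5% CO2, of luciferase-reporter P. falciparum-infected RBCs (2% hematocrit, 0.05% parasitemia final) with test compounds; endpoint luminescence.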
Pf growth 48h: P. falciparum growth inhibition at 48 hours (one generation). P. falciparum luciferase growth in erythrocytes, 48 h. Potency, µM (highest dose often 28.7 µM), for the others: top-dose activity change, negative = inhibition, most hits filed as inhibitors. 310,000 compounds, 5.9% hits. AID 504832
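First compound was added to culture medium, then infected red cells at 0.1% parasitemia and 2% hematocrit (final). After incubation at 37 C under 5% CO2, luciferase detection reagent was dispensed and light output recorded.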
An asterisk follows results filed as active; ? = inconclusive; · = no result shown; [ ] = dose if it differs, or a comment. This is a sample that favours compounds with a hit; in the whole collection about 11% have one here. The call rests on the fitted dose curve; in most records, active means well fitted curve in the direction sought with a large enough effect; inconclusive means small, poorly fitted or top-dose-only effect, or another doubt; inactive means no such curve, though single readings can be large; an effect the other way counts as inactive or inconclusive. Unless noted, on the % scale 0 is the no-effect control and ±100 the full control effect; potency means the concentration at half of the fitted maximal effect.

SMILES	AMA1 RON2 block	HCV inhibitor	Pf growth 96h	Pf growth 48h
C/C(=N\NC(=S)Nc1cccc(C)c1)c1cccc(N)c1	61.6%	?	23.8%	?
CCOC(=O)CNC(=O)C1(NC(=O)CNC(=O)OCc2ccccc2)CCCC1	-22.4%	11.9%	·	·
COC(=O)c1ccc(NC(=O)CSc2nnc(COc3ccccc3)n2C)cc1	-5.0%	3.9%	60.1%	8.28µM*
Nc1ccc2c3c(ccc([N+](=O)[O-])c13)CC2	28.2µM*	·	·	·
Cc1ccc(N(C(=O)c2ccc(S(=O)(=O)N3CCOCC3)cc2)C2C=CS(=O)(=O)C2)cc1 (stereo not given)	38.6%	16.0%	8.28µM*	-11.0%
CCOC(=O)CNc1nnc(SCC(=O)OCC)[nH]c1=O	-8.0%	15.3%	60.8%	11.7%
O=C(N1CCCC1)C12CCC3CC(CC(C3)C1)C2	-15.2%	2.2%	9.28µM*	·
COc1cccc(C(C(=O)NC2CCCC2)N(C(=O)c2ccco2)c2ccc(-n3cnnn3)c(C)c2)c1OC (stereo not given)	-4.3%	0.8%	34.3%	9.28µM*
O=C(Nc1cc(C(F)(F)F)ccc1N1CCCC1)C1CCCO1 (stereo not given)	49.5%	-18.9%	-20.1%	-8.9%
O=C(CCSc1nc(-c2ccco2)cc(C(F)(F)F)n1)NCC1CCCO1 (stereo not given)	3.6%	10µM*	?	?
Cc1ccc(S(=O)(=O)Nc2cccc(C(=O)NCC(C)(C)N3CCOCC3)c2)cc1F	12.3%	7.5%	?	-16.9%
CCN1CCC[C@H]1CNCCCn1cnc2c(SC)ncnc21	2.6%	·	·	·
CC(Oc1ccc(-c2ccccc2)c(F)c1)c1ccn(S(=O)(=O)c2ccc(F)cc2)n1 (stereo not given)	2.7%	?	?	?
COCCCNC(=O)c1ccccc1NS(=O)(=O)c1ccc(C)cc1	7.6%	-5.9%	-3.7%	-16.0%
COc1cc(CNCc2ccco2)ccc1OCc1ccccc1	-17.4%	11.2µM*	108.3%	4.0%
CC(=O)ON=C1C=CC(=C(C#N)c2ccccc2)C=C1	28.2µM*	·	·	·
Cc1cccc(C)c1NC(=O)C(C1CC1)n1c(-c2ccc(C(F)(F)F)cc2)nc2ccccc21 (stereo not given)	3.9%	·	·	·
CCOC(=O)c1cnc2c(C(=O)OC)cccc2c1NCc1ccco1	36.5%	4.2%	·	?
CCOc1ccc(NC(=O)CSc2nnc(Cn3cnc4ccccc43)n2C)cc1	3.3%	-10.2%	2.33µM*	-21.0%
CCS(=O)(=O)Nc1c(C(=O)O)[nH]c2ccccc12	-16.5%	0.0%	11.7µM*	-5.0%
CCOC(=O)C1CCN(C(=O)CCn2c(=O)c3cccn3c3cccnc32)CC1	11.7%	10.6%	?	?
CCc1nnc(SCCSc2nnc(CC)n2N)n1N	-3.7%	-17.2%	140.5%	27.8%
Cc1cc(N2CCCC2)nc2ccc(NC(=S)NCCCOC(C)C)cc12	-12.0%	?	?	?
Cc1ccc(C(=O)N[C@@H](Cc2ccccc2)C(=O)N2CCC3(CC2)NCCc2[nH]cnc23)cc1C	-8.4%	20.3%	-13.2%	-20.4%
O=C(COC(=O)c1cnc(Cl)c(Cl)c1)Nc1ccc(S(=O)(=O)N2CCCC2)cc1	-11.3%	-0.2%	-28.2%	-1.5%
SMILES	AMA1 RON2 block	HCV inhibitor	Pf growth 96h	Pf growth 48h
Cc1cccc2nc(CSc3nc4cc([N+](=O)[O-])ccc4s3)cn12	-7.9%	1.7%	?	5.8%
CCn1c(CNc2ccc(Cl)cc2)nnc1SCC#N	-5.7%	0.6%	2.94µM*	9.1%
Cc1ccc(-n2c(SCC(=O)O)nc3sc4c(c3c2=O)CCCC4)cc1	-11.1%	-5.6%	2.94µM*	10.5%
O=C(O)C1=NN(c2cc(Cl)c(S(=O)(=O)O)cc2Cl)C(=O)C1	2.82µM*	19.5%	·	·
Cc1ccc(S(=O)(=O)NC(CC(=O)O)c2cccs2)cc1 (stereo not given)	-10.5%	20.3%	3.0%	22.4%
COc1ccc(NS(=O)(=O)c2cccc(C(=O)NCC(c3ccccc3OC)N3CCCC3)c2)cc1 (stereo not given)	49.6%	-18.9%	?	10.4µM*
FC(F)(F)c1cccc(Cn2c3[n+](c4ccc(C(F)(F)F)cc42)CCCCC3)c1	5.3%	22.7%	?	4.15µM*
CS(=O)(=O)c1ccccc1-c1nnc(NC(=O)c2ccc3ncsc3c2)o1	105.6%	-0.2%	4.2%	3.2%
Cc1cc(NC(=O)CSCC(=O)N2CCN(c3cccc(C(F)(F)F)c3)CC2)no1	-17.3%	-7.0%	-23.1%	?
Cc1ccc(S(=O)(=O)N2CCC(C(=O)Nc3cc(C(F)(F)F)ccc3N3CCOCC3)CC2)cc1C	9.8%	?	9.28µM*	?
CC1CCN(C(=O)CCNS(=O)(=O)c2ccc(Br)cc2)CC1	-3.3%	14.9%	?	?
COc1ccc(C2=Nc3ccc(Br)cc3C(c3ccccc3)N2CC(=O)NN)cc1 (stereo not given)	10.2%	12.1%	0.4%	13.1µM*
COc1cccc(NC(=O)Nc2nnc([C@H]3C[C@H](O)[C@@H](CO)O3)s2)c1	1.7%	·	·	·
COc1ccc(CN2CC[C@H]3C=CC[C@@H](C(=O)Nc4ccc(Cl)c(C(F)(F)F)c4)[C@H]3C2=O)cc1OC	4.4%	?	·	·
CCOc1ccc(-c2c[n+]3c(n2-c2ccccc2)CCCCC3)cc1	10.4%	?	0.928µM*	1.17µM*
CCOC(=O)c1c(NC(=O)CSc2nc3ccccc3[nH]2)sc2c1CC(C)(C)NC2(C)C	2.0%	?	7.38µM*	10.4µM*
CCOc1ccc(OCC(=O)Nc2cccc(S(=O)(=O)NC3=NCCC3)c2)cc1	2.4%	-18.8%	·	·
COc1ccc(C2/C=C\CN(S(=O)(=O)/C=C/c3ccccc3)CC(=O)N2Cc2ccc(F)cc2)cc1 (stereo not given)	0.6%	-23.4%	?	?
Nc1c2c(nc3sc4c(c13)CCCC4)CCCCC2	-5.4%	?	0.828µM*	82.6%
NC(=O)c1cccc(C(N)=O)n1	-9.1%	6.2%	8.28µM*	7.5%
CCN(CC)c1nc(-c2cccc(OC)c2O)nc2ccccc12	?	-25.4%	15.1%	·
O=C(Nc1c(-c2ccc3c(c2)OCO3)[nH][nH]c1=O)c1ccccc1	-6.8%	·	·	·
Cc1cc(C)n2nc(SCc3nc4ccccc4[nH]3)nc2n1	-1.0%	-0.4%	7.38µM*	44.6%
Cc1ccc(NC(=S)Nc2cccc3cnccc23)cc1C	20.9%	?	?	?
Cc1c(C#N)c2ccccc2n1CCOc1ccccc1F	9.3%	-28.0%	2.94µM*	1.17µM*
Cc1sc2ncnc(N3CCC(C(=O)Nc4nnc(CC(C)C)s4)CC3)c2c1C	0.3%	-22.2%	-8.4%	?
COC(=O)c1ccc(N2C(=O)CC(N(C)Cc3ccccc3)C2=O)cc1 (stereo not given)	-3.8%	2.4%	0.294µM*	14.0%
CCc1ccc(OCCCC(=O)NCc2ccco2)cc1	-4.8%	9.5%	50.4%	?
